# Source: the supplement of paper PMC6607015
# Where a name gives a salt, the structure may show the parent alone.
# What was measured:
# Conditions in all cases: compound concentration in added solution (µM; 5 µl added to 20 µl cells): 10; 18 h
# A431 [1] = experiment: LBPA endosome anti-LBPA integrated intensity (sum per cell), Z-score; higher = more LBPA staining
# How it was run: (§1)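 The data are Z-scores, normalised in AcuityXpress, of integrated LBPA or filipin intensity in each cell, either whole-cell or restricted to LBPA endosomes. HeLa MZ or A431 cells, 3,500 per well in 20 µl, were seeded onto 5 µl of 10 µM compound solution in duplicate 384-well plates and incubated 18 h. Fixed cells were stained and imaged, with intensities extracted by MetaXpress segmentation.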
# HeLa MZ [2] = experiment: as above
# How it was run: as §1
# A431 [3] = experiment: whole-cell filipin (free cholesterol) integrated intensity, Z-score; higher = more cholesterol staining
# How it was run: as §1
# HeLa MZ [4] = experiment: as above
# How it was run: as §1
# A431 [5] = experiment: filipin (cholesterol) integrated intensity within LBPA endosomes, Z-score; higher = more cholesterol in LBPA endosomes
# How it was run: as §1
# HeLa MZ [6] = experiment: as above
# How it was run: as §1
SMILES,LBPA endosome anti-LBPA integrated intensity (z-score) (A431 [1]),LBPA endosome anti-LBPA integrated intensity (z-score) (HeLa MZ [2]),whole-cell filipin (z-score) (A431 [3]),whole-cell filipin (z-score) (HeLa MZ [4]),filipin (z-score) (A431 [5]),filipin (z-score) (HeLa MZ [6])
C[C@H]1C[C@H]2[C@@H]3CCC4=CC(=O)C=C[C@]4(C)[C@@]3(F)[C@@H](O)C[C@]2(C)[C@@]1(O)C(=O)CO [Betamethasone],-0.442,-0.354,-0.547,-0.354,-0.536,-0.463
CC(=O)N(O)CCCCCNC(=O)CCC(=O)N(O)CCCCCNC(=O)CCC(=O)N(O)CCCCCN [Deferoxamine mesylate],-0.408,-0.755,0.541,-0.469,-0.422,-0.499
CCn1cc(C(=O)O)c(=O)c2ccc(C)nc21 [Nalidixic acid sodium salt],-0.59,-0.884,-0.346,-0.298,-0.467,-0.567
N=C(N)c1ccc(OCCCCCOc2ccc(C(=N)N)cc2)cc1 [Pentamidine isethionate],-0.319,-1.47,-0.429,-0.57,-0.313,-0.712
COc1c2occc2c(OC)c2c(=O)cc(C)oc12 [Khellin],-0.364,-0.599,-0.787,-0.817,-0.439,-0.439
NCc1ccccc1CC(=O)N[C@@H]1C(=O)N2C(C(=O)O)=C(CSc3nnnn3CC(=O)O)CS[C@H]12 [Ceforanide],-0.318,-0.0362,-0.326,-0.285,-0.513,-0.563
O=c1oc2ccccc2c(O)c1Cc1c(O)c2ccccc2oc1=O [Dicumarol],-0.455,-0.834,-0.37,-0.48,-0.64,-0.672
O=C(O)c1cc(-c2ccc(F)cc2F)ccc1O [Diflunisal],-0.321,-0.139,-0.11,-0.25,-0.434,-0.569
CCOC(=O)c1ccc(OC(=O)CCCCCNC(=N)N)cc1 [Gabexate mesilate],-0.44,0.019,0.196,0.0139,-0.481,-0.456
CC1=C(/C=C/C(C)=C/C=C/C(C)=C/C(=O)O)C(C)(C)CCC1 [Retinoic acid],-0.177,-0.508,-0.103,-0.698,-0.286,-0.43
CCn1cc(C(=O)O)c(=O)c2cc(F)c(N3CCN(C)CC3)cc21 [Pefloxacine],-0.525,-0.713,-0.866,-1.02,-0.571,-0.621
O=C(O)CCc1nc(-c2ccccc2)c(-c2ccccc2)o1 [Oxaprozin],-0.435,-0.524,-0.0363,0.42,-0.35,-0.246
CC(=O)S[C@@H]1CC2=CC(=O)CC[C@]2(C)[C@H]2CC[C@@]3(C)[C@@H](CC[C@@]34CCC(=O)O4)[C@H]12 [Spironolactone],-0.583,-0.535,-0.744,-0.849,-0.526,-0.689
Cc1c(NC(=O)c2cccnc2)c(=O)n(-c2ccccc2)n1C [Nifenazone],-0.531,-0.887,-0.738,-0.647,-0.626,-0.754
C[N+](C)(CCOc1ccccc1)Cc1ccccc1.O=C([O-])c1cc2ccccc2cc1O [Bephenium hydroxynaphthoate],-0.418,0.146,-0.383,-0.145,-0.456,-0.371
CC1(C)[C@H](C(=O)O)N2C(=O)C[C@H]2S1(=O)=O [Sulbactam],-0.453,-1.27,-0.128,-0.121,-0.375,-0.509
COC(=O)C1=C(C)NC(C)=C(C(=O)OCCN(C)Cc2ccccc2)C1c1cccc([N+](=O)[O-])c1 (stereo unspecified) [Nicardipine hydrochloride],1.9,0.904,1.24,-0.142,1.79,0.881
COc1ccc(CC(C)NCC(O)c2ccc(O)c(NC=O)c2)cc1 (stereo unspecified) [Formoterol fumarate],-0.505,-1.42,0.171,-0.609,-0.478,-0.313
CCCCCN(C)CCC(O)(P(=O)(O)O)P(=O)(O)O [Ibandronate sodium],-0.326,0.467,-0.0185,0.267,-0.423,-0.352
CC(COc1ccccc1)N(CCCl)Cc1ccccc1 (stereo unspecified) [Phenoxybenzamine hydrochloride],-0.295,-0.519,-0.105,0.141,-0.396,-0.505
Clc1ccccc1CN1CCc2sccc2C1 [Ticlopidine hydrochloride],-0.571,-1.16,-0.834,-0.662,-0.515,-0.675
CC(CCc1ccccc1)NCC(O)c1ccc(O)c(C(N)=O)c1 (stereo unspecified) [Labetalol hydrochloride],0.794,1.06,1,-0.0368,0.489,0.328
COc1ccc([C@@H]2Sc3ccccc3N(CCN(C)C)C(=O)[C@@H]2OC(C)=O)cc1 [Diltiazem hydrochloride],-0.508,0.314,-0.778,-0.456,-0.362,-0.144

SMILES,LBPA endosome anti-LBPA integrated intensity (z-score) (A431 [1]),LBPA endosome anti-LBPA integrated intensity (z-score) (HeLa MZ [2]),whole-cell filipin (z-score) (A431 [3]),whole-cell filipin (z-score) (HeLa MZ [4]),filipin (z-score) (A431 [5]),filipin (z-score) (HeLa MZ [6])
CC1(C)O[C@@H]2[C@@H](CO[C@@]3(COS(N)(=O)=O)OC(C)(C)O[C@@H]23)O1 [Topiramate],-0.482,-0.13,-0.0917,-0.317,-0.419,-0.514
CCCNC(=O)NS(=O)(=O)c1ccc(Cl)cc1 [Chlorpropamide],-0.658,-1.65,-0.845,-0.558,-0.591,-0.571
CC[C@H]1OC(=O)[C@H](C)[C@@H](O[C@H]2C[C@@](C)(OC)[C@@H](O)[C@H](C)O2)[C@H](C)[C@@H](O[C@@H]2O[C@H](C)C[C@H](N(C)C)[C@H]2O)[C@](C)(O)C[C@@H](C)CN(C)[C@H](C)[C@@H](O)[C@]1(C)O [Azithromycin],4.39,1.79,0.331,0.115,1.25,1.45
CC(C)NC[C@H](O)COc1cccc2ccccc12 [(S)-propranolol hydrochloride],-0.105,1.72,0.666,-0.426,-0.189,0.093
CC(C)(CO)C(O)C(=O)NCCCO (stereo unspecified) [Panthenol (D)],-0.558,-0.28,-0.953,-0.974,-0.509,-0.649
CC1(C)O[C@@H]2C[C@H]3[C@@H]4C[C@H](F)C5=CC(=O)C=C[C@]5(C)[C@@]4(F)[C@@H](O)C[C@]3(C)[C@]2(C(=O)CO)O1 [Fluocinolone acetonide],-0.172,-0.371,0.258,0.13,-0.163,-0.367
O=C1c2ccccc2C(=O)C1c1ccccc1 [Phenindione],-0.457,0.398,-0.346,-0.343,-0.498,-0.468
CCOC(=O)[C@@](C)(N)Cc1ccc(O)c(O)c1 [Methyldopate hydrochloride],-0.346,-0.632,-0.323,-0.577,-0.327,-0.42
CCC1(c2ccccc2)C(=O)NCNC1=O [Primidone],-0.559,-0.0866,-0.586,-0.472,-0.509,-0.574
CO[C@H]1C[C@H](O[C@H]2[C@H](C)[C@@H](O[C@@H]3O[C@H](C)C[C@H](N(C)C)[C@H]3OC(C)=O)[C@@H](C)C[C@@]3(CO3)C(=O)[C@H](C)[C@@H](OC(C)=O)[C@@H](C)[C@@H](C)OC(=O)[C@@H]2C)O[C@@H](C)[C@@H]1OC(C)=O [Troleandomycin],-0.105,0.938,-0.701,-0.492,-0.249,-0.17
CN1CCC(OC(c2ccccc2)c2ccccc2)CC1 [Diphenylpyraline hydrochloride],0.268,1.06,0.89,0.448,0.505,0.456
Nc1ccc(S(=O)(=O)Nc2nccs2)cc1 [Sulfathiazole],-0.403,-0.679,-0.453,0.103,-0.36,-0.308
CC(=O)Nc1c(I)c(C(=O)N[C@H]2C(O)O[C@H](CO)[C@@H](O)[C@@H]2O)c(I)c(N(C)C(C)=O)c1I (stereo partly specified) [Metrizamide],-0.495,-0.295,-0.527,-0.9,-0.561,-0.597
C=CCOC(Cn1ccnc1)c1ccc(Cl)cc1Cl (stereo unspecified) [Enilconazole],-0.206,-0.741,0.571,0.192,-0.128,-0.352
CN(C)[C@@H]1C(O)=C(C(=O)NCNCCCC[C@H](N)C(=O)O)C(=O)[C@@]2(O)C(O)=C3C(=O)c4c(O)cccc4[C@@](C)(O)[C@H]3C[C@@H]12 [Lymecycline],-0.193,0.509,0.136,0.267,-0.319,-0.559
O=c1[nH]cnc2c1ncn2[C@H]1CC[C@@H](CO)O1 [Didanosine],-0.649,-1.14,-1.2,-0.832,-0.585,-0.693
CC1CC(OC(=O)C(O)c2ccccc2)CC(C)(C)N1C (stereo unspecified) [Eucatropine hydrochloride],-0.612,-0.981,-0.351,-0.392,-0.513,-0.342
CCCOc1ccccc1-c1nc2[nH]nnc2c(=O)[nH]1 [Zaprinast],-0.577,-0.755,-0.471,0.00218,-0.519,-0.401
CC(=O)c1ccc2c(c1)N(CCCN(C)C)c1ccccc1S2 [Acetopromazine maleate salt],1.92,2.14,0.736,-0.149,1.18,1.7
O=C(O)c1cn(C2CC2)c2cc(N3CCNCC3)c(F)cc2c1=O [Ciprofloxacin hydrochloride hydrate],-0.633,-0.847,-0.925,-0.971,-0.579,-0.519
Cc1c(N(C)CS(=O)(=O)O)c(=O)n(-c2ccccc2)n1C [Dipyrone],-0.646,-1.3,-0.336,-0.214,-0.539,-0.551
CCCCC1(COC(=O)CCC(=O)O)C(=O)N(c2ccccc2)N(c2ccccc2)C1=O [Suxibuzone],-0.274,0.271,-0.0127,0.34,-0.358,-0.384
CCN(CCCc1ccccc1)CCCc1ccccc1 [Alverine citrate salt],2.06,1.56,1.13,-0.0321,1.44,0.403
